Screens as filed in PubChem.
SARS 3CLpro inh = SARS-CoV 3CLpro protease inhibitors, primary screen, biochemical, quenched FRET; inhibition, % at 6 µM; recombinant SARS-CoV 3CLpro, quenched FRET peptide cleavage; 290,000 tested, 0.14% active; AID 1706, 2009; in the data active = inhibition above about 12%
SSB-PriA inh = inhibitors of Klebsiella pneumoniae PriA binding to SSB C-terminal tail, primary screen, biochemical, AlphaScreen | PriA–SSB C-terminal tail interaction (Klebsiella pneumoniae) | AlphaScreen SSBct-PriA binding, biotinylated peptide | inhibition, % at 33 µM | 430,000 tested, 0.6% active | AID 1272365, 2023; in the data active = inhibition mostly above about 37%, no sharp cut-off; inactive = mostly below about 20%;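 note: plate controls were negative control peptide for no effect and reference peptide for full effect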
BJeLR lethal = MLPCN primary cell-based screen for lethality selective to Ras in HRASV12 cells; BJeLR (HRASV12) viability, CellTiter-Glo ATP luminescence, 48 h; inhibition, % (concentration not given with the values); 300,000 tested, 0.17% active; AID 1554, 2009; in the data active = inhibition above about 50%
Starred values were filed as active, the others as inactive; i = inactive; / = not tested or not shown; ! = not confirmed by another sample. Rows were chosen to be rich in hits. Some 0.78% of all compounds tested hit in one or more screens of this group.

SMILES | SARS 3CLpro inh | SSB-PriA inh | BJeLR lethal
O=C(Cc1cccc2ccccc12)N/N=C/c1ccc(Sc2cccc3cccnc23)o1 | 5 | i | -5
CCCn1c(-c2ccccc2)cc(SC)c(C#N)c1=O | 5 | -5 | 7
Cn1cccc(C(=O)N2CCO[C@H](c3cc(Cl)cc(Cl)c3)C2)c1=O | / | -9 | /
COc1ccc(-c2cn3c(CCC(=O)Nc4nc(C)cs4)csc3n2)cc1 | / | 19 | /
COc1ccc(C)c2sc(N(CCCn3ccnc3)C(=O)Cc3ccccc3)nc12 | / | 33* | /
COc1ccccc1-c1ccc(N2CCN(C(=O)CC(C)(C)C)CC2)nn1 | / | -7 | /
O=C(NCCn1ccnc1C1CC1)c1ccccc1C(F)(F)F | / | -8 | /
c1ccc(CCn2c(-c3ccccc3)nc3ccccc32)cc1 | / | -14 | /
O=c1ccc(-c2ccncc2)nn1CCNS(=O)(=O)c1ccc(F)cc1 | / | -13 | /
Cn1cnc(S(=O)(=O)NCC[C@H](O)c2cccs2)c1 | / | -3 | /
N=C(N)Sc1c(-c2ccccc2)[nH]c2ccccc12 | / | 37* | /
CCOC(=O)c1cnc(Cc2ccccc2)[nH]c1=O | -1 | -14 | -2
CCOc1cc(C=NNc2nc(Nc3ccccc3)nc(N3CCCCC3)n2)ccc1OCC(=O)O | / | -5 | /
N#Cc1ccc(C(=O)N2CCC[C@H](Oc3cnccn3)C2)cc1 | / | -9 | /
O=[N+]([O-])c1nn(-c2ccccc2)n(O)c1=NC1CCCCC1 | / | 52 | /
O=C1NC(=Nc2ccc(Cl)cc2)SC1Cc1cccc(C(F)(F)F)c1 (stereo unspecified) | / | 5 | /
Cc1ccc(C=Nn2c(-c3ccccn3)n[nH]c2=S)o1 | / | 72* | /
CCCN1CCCc2cc(CCNS(=O)(=O)c3ccccc3)ccc21 | / | 86 | /
O=[N+]([O-])c1cccc(S(=O)(=O)NCCCn2ccnc2)c1 | -7 | 53* | -2
O=C(CCl)N(c1ccccc1)c1c[nH]c2ccccc12 | -5 | -12 | -11
O=C(NCCn1ncc2c(N3CCN(c4ncccn4)CC3)ncnc21)c1ccc2ccccc2c1 | / | -6 | /
Cc1cc(C)c2sc(N(CCCN(C)C)C(=O)c3ccc(S(=O)(=O)N4CCCc5ccccc54)cc3)nc2c1 | / | 47*! | 23
CC(=O)N1C2CCC1CC(S(=O)(=O)c1ccccc1)C2 (stereo unspecified) | / | -7 | /
O=C(CSc1ccc(-c2cccnc2)nn1)Nc1nc2ccccc2s1 | / | -6 | /
CC1(C)Cc2ccccc2C(CCl)=N1 | / | 45* | /
SMILES | SARS 3CLpro inh | SSB-PriA inh | BJeLR lethal
CSc1ncccc1C(=O)N1CCC(CNC(=O)C(=O)NCCC2=CCCCC2)CC1 | / | -2 | /
CC1CN(Cc2ccc(C(=O)Nc3nc(-c4ccccn4)cs3)cc2)CC(C)O1 (stereo unspecified) | / | 114* | /
Fc1cc(F)c2nc(NCCN3CCOCC3)sc2c1 | / | 23 | /
COCCCNC(=S)NN=Cc1ccc(O)cc1O | / | 46* | /
O=C(C1CC=CCC1)N1CCC(Oc2ccc(Cl)cn2)CC1 (stereo unspecified) | / | -22 | /
COc1cc2sc(-c3ccccc3OC)c(-c3ccc(OCCN4CCCCC4)cc3)c2cc1OC | / | 46* | /
C=C1C2(C(=O)Nc3cccc(Cl)c3)CCC(C2)C1(C)C (stereo unspecified) | / | -32 | /
COc1cc(OC)c(OC)cc1/C=N/N(C)c1ccccc1 | 0 | / | 14
O=C(CN1CCCCC1)c1ccc(F)cc1 | 0 | -6 | 12
COc1ccccc1CCNC(C)CCc1ccc(O)cc1 (stereo unspecified) | -5 | -3 | -1
O=C(/C=C/c1ccco1)NCCSc1ncc(-c2ccc(Cl)cc2)[nH]1 | / | 30 | /
COc1ccc(C(=O)COC(=O)CN2CC(=O)Oc3ccccc32)cc1Br | 0 | 80* | /
CN(C)C(CNS(=O)(=O)c1ccc(N2CCCCS2(=O)=O)cc1)c1cn(C)c2ccccc12 (stereo unspecified) | / | 4 | /
Cc1ccc(CNC(=O)Cc2nc(C)c(C(=O)NCc3ccccc3)s2)cc1C | / | -9 | /
O=C(O)c1cc(-n2cccc2)ccn1 | / | 95* | /
COCCN1CCCc2ccc(NS(=O)(=O)c3ccc(Cl)cc3)cc21 | / | 25 | /
COc1ccc(S(=O)(=O)C2CN(C(=O)c3nc4ccccc4s3)C2)cc1 | / | -7 | /
Clc1ccccc1-c1nn2c(-c3ccccn3)nnc2s1 | -1 | -15 | -6
O=[N+]([O-])c1ccc(N2CCCC2)cc1N1CCCCC1 | / | 97* | /
COc1cccc(S(=O)(=O)N2CCC(N3CCC(Oc4nccs4)CC3)CC2)c1 | / | -3 | /
COc1cccc2cc(-c3nnc(NC(=O)c4ccc(N(C)C)cc4)o3)oc12 | / | 13 | /
Cc1ccc(NC(=O)c2cccn(C)c2=O)cc1N1CCCC1=O | / | -14 | /
O=[N+]([O-])c1cnc(Sc2ccncn2)s1 | 5 | -11 | 62*
CCc1cccc(C)c1NC(=S)NCc1ccc2[nH]c(C)cc2c1 | -1 | 42* | 2
O=C(N/N=C/c1ccccc1Cl)c1[nH]c2ccc(Br)cc2c1-c1ccccc1 | -6 | i | 60*
SMILES | SARS 3CLpro inh | SSB-PriA inh | BJeLR lethal
Cc1nnc2[nH]nc(Nc3ccccc3)n2c1=O | / | -25 | /
CC1(C)Cc2ccccc2C(/C(=N\Nc2cccc(Cl)c2)C(N)=O)=N1 | 0 | / | 3
c1ccc(-c2nnc(-c3ccccn3)c(-c3ccccn3)n2)nc1 | 0 | 13 | -3
c1ccc(-c2nnc3sc(-c4ccccn4)nn23)cc1 | / | 45 | /
COc1ccccc1-c1nnc(NC(=O)C2CCCN2S(=O)(=O)c2cccs2)o1 (stereo unspecified) | / | 75* | /
CCCN1CCCc2cc(CCNC(=O)COc3ccccc3)ccc21 | / | 95* | /
C=CCN1C(=O)C(C)(C)COc2cc(NC(=O)c3cccc(C(F)(F)F)c3)ccc21 | / | 4 | /
C#CCn1c(=NC(=O)c2cc([N+](=O)[O-])ccc2Cl)sc2cccc(OC)c21 | / | 8 | /
Oc1cccc(C=NNc2ccccn2)c1 | / | 3 | /
Cc1cc(C)c(C)c(N=Nc2nc3ccccc3n2C)c1C | 3 | 68* | 11
O=C(NCCn1ccnc1C1CC1)c1ccoc1 | / | -6 | /
O=c1[nH]c2ccc(NCc3ccccc3OCc3ccc(Cl)cc3)cc2[nH]1 | -1 | 92* | 1
CN(C)CCCN(C(=O)COc1ccccc1)c1nc2cc3c(cc2s1)OCCO3 | 3 | 5 | -10
S=c1[nH]nc(-c2ccccn2)n1N=Cc1ccccc1 | / | 74* | /
O=[N+]([O-])c1nn(-c2cccc(Cl)c2)n(O)c1=NC1CCCCC1 | / | 90* | /
CC[n+]1c(/C=C/N(C)c2ccccc2)n(-c2ccccc2)c2ccc(-c3nc4ccccc4s3)cc21 | -48 | 14 | 91*
CCCCCN=C(N)NN=Cc1c[nH]c2ccc(OC)cc12 | / | 22 | /
O=C(Nc1ccc(Nc2ccc(-n3cccn3)nn2)cc1)c1cccc(Br)c1 | / | -21 | /
